This is a sample that favours compounds with a hit; in the whole collection about 19% have one here.
HT1080-NT tox: kills 2HG-producing HT-1080-NT fibrosarcoma cells; HT-1080-NT fibrosarcoma viability, CellTiter-Glo ATP luminescence, 48 h; Potency, µM (highest dose often 46.1 µM), actives largely listed as cytotoxic; 360,000 compounds, 1.6% hits; AID 686970;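 note: NT is the 2HG producing partner of a matched IDH1 knockdown line; nearly all actives have a fitted effect of over 55% in size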
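Viability by CellTiter-Glo luminescence after 48 h compound exposure at 37C of HT-1080-NT cells (750/well, RPMI, 5% FBS). % activity scaled between DMSO wells and medium-only wells, then curve-fitted and categorized by curve class.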
IL1B secr inh: blocks inflammasome-driven IL-1 beta release. activity change, % at 57.5 µM. THP-1 LPS/ATP IL-1B secretion, AlphaLISA, 16 h; hits give low values. 360,000 compounds, 4.7% hits; in the data active = activity change below about -50%; inconclusive = mostly about -30% to -49%
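THP-1 cells pretreated 1 hr with compounds (up to 57.5 uM final), then stimulated with LPS (250 ng/mL final) plus ATP (1.25 mM final); secreted IL-1B measured by AlphaLISA after 16 hr, decreased signal indicating inhibition.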
ELG1 repair inh: inhibitors of ELG1-dependent DNA repair in HEK293T cells; Potency, µM (series often up to 46.1 µM), usual class: inhibitors; 330,000 compounds, 2.3% hits; HEK293T ELG1-luciferase reporter, luminescence, 16 h; DNA damage induced by 5-fluorouridine; note: nearly all actives have a fitted effect of over 55% in size
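DMSO vehicle served as the neutral condition. Each well held 2,000 cells given 5-fluorouridine plus compound; after 16 hr at 37 °C/5% CO2, ONE-Glo was added and luciferase measured 30 min later.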
DT40 TDP1 CPT: growth inhibition of DT40 Tdp1-/-;hTDP1 cells with camptothecin (screen for TDP1 inhibitors) | chicken DT40 Tdp1-/-;hTDP1 cells + 20 nM CPT, ATP luminescence, 48 h | Potency, µM (top dose mostly 46.2 µM), actives largely listed as inhibitors | 420,000 compounds, 12% hits | AID 686979; note: nearly all actives have a fitted effect of over 55% in size
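Chicken DT40 Tdp1-/- cells stably complemented with human TDP1 were seeded at 400 cells/well in medium containing 20 nM camptothecin, exposed to pin-transferred compounds, and grown at 37 °C for at least 48 hr. Viability was read as ATP luminescence.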
HT1080 IDH1KD tx: toxicity to HT-1080 IDH1 knockdown cells (counter line). HT-1080 IDH1 knockdown viability, ATP luminescence, 48 h. Potency, µM (titrated, usually from 46.1 µM), usual class: cytotoxic. 360,000 compounds, 2% hits. AID 686971
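Cytotoxicity counter-line: IDH1KD HT-1080, 48 h, CellTiter-Glo. Curves classed by r2, magnitude and activity.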
TDP1 cell noCPT: qHTS for Inhibitors of human tyrosyl-DNA phosphodiesterase 1 (TDP1): qHTS in cells in absence of CPT | DT40 Tdp1-/- hTDP1 cells, no CPT, ATP luminescence, 48 h | Potency, µM (titrated, usually from 46.2 µM), hits mostly inhibitors | 420,000 compounds, 15% hits; note: nearly all actives have a fitted effect of over 55% in size
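Growth of hTDP1-complemented DT40 Tdp1-knockout cells is measured by ATP luminescence after at least 48 hr compound exposure at 37 °C, with DMSO substituting for the 20 nM CPT used in the parallel screen.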
Each line names hits and unclear results; the compound was inactive in the other large screens. Unless noted, calls come from the whole dose curve; as a rule, active = well fitted curve in the direction sought with a large enough effect; inconclusive = small, poorly fitted or top-dose-only effect, or another doubt; inactive = no such curve, though single readings can be large; an effect the other way counts as inactive or inconclusive.

Cc1ccc(-n2ncc3c(SCC(=O)Nc4cc(C)on4)ncnc32)c(C)c1	ELG1 repair inh inconclusive
CN1C(=O)C(CC(=O)NCCc2ccccc2)N(NC(=O)c2ccc(Cl)cc2)C1=S (stereo not given)	DT40 TDP1 CPT inconclusive, TDP1 cell noCPT inconclusive
Cc1[nH]c2ccccc2c1/C=N/NC(=O)c1cc(-c2cccs2)[nH]n1	IL1B secr inh inconclusive, ELG1 repair inh inconclusive, DT40 TDP1 CPT inconclusive, TDP1 cell noCPT 21µM
COc1ccc(C(=O)N(Cc2ccco2)Cc2cc3cc(C)ccc3[nH]c2=O)cc1OC	IL1B secr inh inconclusive, DT40 TDP1 CPT inconclusive, TDP1 cell noCPT 16µM (no result: ELG1 repair inh)
CCC1=C(OC(=O)N(CC)CC)N2C(=O)OC(=NCCc3c[nH]c4ccccc34)[C@]2(Cc2ccccc2)[C@H]2C1=CC[C@H]1C(=O)NC(=O)[C@H]12	HT1080-NT tox inconclusive, IL1B secr inh inconclusive, ELG1 repair inh inconclusive, DT40 TDP1 CPT inconclusive, HT1080 IDH1KD tx inconclusive, TDP1 cell noCPT 16µM
CCOC(=O)C1CCN(C(=O)c2ccc3c(c2)sc2nc(-c4ccc(OCC)cc4)cn23)CC1	DT40 TDP1 CPT 7.3µM, TDP1 cell noCPT 6.5µM (no result: HT1080-NT tox, IL1B secr inh, ELG1 repair inh, HT1080 IDH1KD tx)
CCOc1cccc(C2NC(=S)NC(C)=C2C(=O)Nc2ccccc2)c1 (stereo not given)	HT1080-NT tox inconclusive, DT40 TDP1 CPT inconclusive, HT1080 IDH1KD tx inconclusive, TDP1 cell noCPT 23µM
CC1(C)O[C@@H]2C[C@H]3[C@@H]4C[C@H](F)C5=CC(=O)C=C[C@]5(C)[C@@]4(F)[C@@H](O)C[C@]3(C)[C@]2(C(=O)CO)O1	IL1B secr inh -54, DT40 TDP1 CPT inconclusive, HT1080 IDH1KD tx inconclusive
Cc1ccc(NC(=O)CCCn2c(=O)c3cccn3c3ccccc32)c(C)c1	DT40 TDP1 CPT 15µM, TDP1 cell noCPT 15µM (no result: HT1080-NT tox, IL1B secr inh, ELG1 repair inh, HT1080 IDH1KD tx)
Cc1cc(C(=O)COC(=O)c2cc(Cl)c(O)c(Cl)c2)c(C)n1C	ELG1 repair inh inconclusive
COc1cccc(-c2nnc(NC(=O)c3ccc(S(=O)(=O)N4CCOCC4)cc3)o2)c1	ELG1 repair inh inconclusive, DT40 TDP1 CPT 23µM, TDP1 cell noCPT 12µM
Cn1c(=O)n(CCOc2ccc(Cl)cc2Cl)c2ccccc21	ELG1 repair inh inconclusive
Nc1c(-c2ccc(Cl)cc2)cnc2c(-c3ccc(F)cc3)cnn12	ELG1 repair inh inconclusive
O=C(Nc1ccc(N2CCOCC2)cc1)c1ccc(COc2ccccc2)cc1	ELG1 repair inh inconclusive
Cc1ccc(OCC(=O)NCCNC(=O)c2ccccn2)cc1	none
Cn1c(-c2ccccc2)cnc1SCC(=O)N1CCCc2ccccc21	IL1B secr inh inconclusive, DT40 TDP1 CPT inconclusive, TDP1 cell noCPT inconclusive
COc1ccc(OCCOc2ccc(/C=C3\C(=N)N4N=C(C)SC4=NC3=O)cc2)cc1	none
COc1ccc(-c2cc3ccccc3nc2N)cc1OC	ELG1 repair inh inconclusive, DT40 TDP1 CPT 18µM, TDP1 cell noCPT 21µM
C[C@@]12CCC=C[C@H]1[C@H](c1ccc3ccccc3c1Br)N(Cc1ccccc1)C2=O	HT1080-NT tox inconclusive, IL1B secr inh -54.5, DT40 TDP1 CPT inconclusive, HT1080 IDH1KD tx inconclusive, TDP1 cell noCPT 18.4µM
COc1ccc2[nH]c(=O)c(CN(Cc3ccco3)C(=O)c3ccccc3)cc2c1	HT1080-NT tox inconclusive, DT40 TDP1 CPT inconclusive
CNC(=O)C(=O)NCC1CCCN1S(=O)(=O)c1cccs1 (stereo not given)	none
CCC(Sc1ccc(Cl)cc1)C(=O)Nc1nnc(-c2cccc([N+](=O)[O-])c2)s1 (stereo not given)	ELG1 repair inh inconclusive, DT40 TDP1 CPT inconclusive, TDP1 cell noCPT 13µM
COc1ccc(CNC(=O)c2ccc(NC(=O)C3=CSCCO3)cc2)cc1	ELG1 repair inh inconclusive, DT40 TDP1 CPT inconclusive
CC(C)(C)NC(=O)NC(=O)CN1CCCCCCC1	none

Screening results: PubChem, National Center for Advancing Translational Sciences (NCATS)
